Assay results published in PubChem BioAssay (NCI).
This is part of a sample that, as a whole, favours compounds with a hit. Of some 83,000 tested, about 20% had one in any assay.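 Compound tested at a single concentration for 48 hours in 96-well plates; a percent growth value below 10 was scored as active.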 Active and inactive are the calls of the source.

Tests used:
Assay in all cases: NCI-60 one-dose screen, 48 h (100 = growth as untreated, 0 = no growth, -100 = all killed)
Details in all cases: 10 µM unless noted
NCI-H226 lung = test system: NCI-H226 lung
NCI-H322M lung = test system: NCI-H322M lung
HOP-62 NSCLC = test system: HOP-62 NSCLC
NCI-H460 lung = test system: NCI-H460 lung
HOP-92 NSCLC = test system: HOP-92 NSCLC
NCI-H522 lung = test system: NCI-H522 lung
A549/ATCC NSCLC = test system: A549/ATCC NSCLC
786-0 renal = test system: 786-0 renal
COLO 205 colon = test system: COLO 205 colon

Measured: growth

CCN(CC)CCCCCCNc1cc(OC)c(Cl)c2cccnc12
inactive: NCI-H226 lung 78.7% | NCI-H322M lung 92.7% | HOP-62 NSCLC 69.1% | NCI-H460 lung 83.9% | HOP-92 NSCLC 58.8% | NCI-H522 lung 81.1% | A549/ATCC NSCLC 96.7% | 786-0 renal 73.9% | COLO 205 colon 55.1%

COc1ccc(-c2nc(SCCC(C)C)nc(N/N=C\c3cccc(Cl)c3)c2C#N)cc1
inactive: NCI-H226 lung 90% | NCI-H322M lung 55.8% | HOP-62 NSCLC 49.7% | NCI-H460 lung 15.2% | HOP-92 NSCLC 62.5% | NCI-H522 lung 71.3% | A549/ATCC NSCLC 59.7% | 786-0 renal 43.2% | COLO 205 colon 81.9%

O=S(=O)(NCCCNc1cc(-c2c(-c3cccc(O)c3)nc3sccn23)ccn1)c1cccc(Cl)c1
inactive: NCI-H226 lung 61.5% | NCI-H322M lung 85.5% | HOP-62 NSCLC 72.8% | NCI-H460 lung 47.3% | HOP-92 NSCLC 111% | NCI-H522 lung 44.1% | 786-0 renal 54.8% | COLO 205 colon 46.3%

CN(C)CC1=NC2SC=C(c3ccccc3)C2C(=O)N1CC#N (centres undefined)
active: HOP-92 NSCLC -14.6%
inactive: NCI-H226 lung 85.5% | NCI-H322M lung 89.2% | HOP-62 NSCLC 102% | NCI-H460 lung 115% | NCI-H522 lung 84.5% | 786-0 renal 96.2% | COLO 205 colon 130%

c1coc(-c2c3ccc(=[N+]4CCCCC4)cc-3oc3cc(N4CCCCC4)ccc23)c1
active: NCI-H226 lung -86.1% | NCI-H322M lung -85.1% | HOP-62 NSCLC -81.1% | NCI-H460 lung -71.5% | HOP-92 NSCLC -68.1% | NCI-H522 lung -86.4% | A549/ATCC NSCLC -57.9% | 786-0 renal -93.2% | COLO 205 colon -70.1%

Cc1cc(NCc2cc(Nc3ccnc4cc(Cl)ccc34)ccc2F)nc(N2CCN(C)CC2)n1
active: HOP-62 NSCLC 6.67% | NCI-H460 lung -45.3% | NCI-H522 lung -30.8% | 786-0 renal -69.7% | COLO 205 colon -73.4%
inactive: NCI-H226 lung 64.1% | NCI-H322M lung 33.8% | A549/ATCC NSCLC 23%

COc1ccc(C(=O)/C=C/c2c(C(F)(F)F)nc3sccn23)cc1OC
active: NCI-H460 lung -46.6%
inactive: NCI-H226 lung 53.5% | NCI-H322M lung 34.6% | HOP-62 NSCLC 25% | HOP-92 NSCLC 78.2% | NCI-H522 lung 93.1% | A549/ATCC NSCLC 73.8% | 786-0 renal 32% | COLO 205 colon 27.3%

CC(=O)c1nc(Nc2ccc(C)cc2)sc1C
active: NCI-H322M lung -98.9%
inactive: NCI-H226 lung 81.7% | HOP-62 NSCLC 85.7% | NCI-H460 lung 104% | HOP-92 NSCLC 73.2% | NCI-H522 lung 86.9% | A549/ATCC NSCLC 96.7% | 786-0 renal 98.1% | COLO 205 colon 105%

O=C1Nc2ccccc2/C1=C/c1cn(C(=O)c2ccc(Cl)cc2)c2ccccc12
inactive: NCI-H226 lung 92.3% | NCI-H322M lung 127% | HOP-62 NSCLC 111% | NCI-H460 lung 107% | HOP-92 NSCLC 99.3% | NCI-H522 lung 85.6% | A549/ATCC NSCLC 101% | 786-0 renal 111% | COLO 205 colon 58.2%

N#Cc1c(-c2ccccc2)cc(-c2ccc(Nc3nc(Nc4ccc(F)cc4)nc(Nc4ccc(F)cc4)n3)cc2)nc1N
inactive: NCI-H226 lung 101% | NCI-H322M lung 96.2% | HOP-62 NSCLC 80.5% | NCI-H460 lung 104% | HOP-92 NSCLC 46.8% | NCI-H522 lung 89% | A549/ATCC NSCLC 86.2% | 786-0 renal 83.9% | COLO 205 colon 81.9%

COC(=O)c1c2c(c[n+]([O-])c1C)C(=O)C=CC2=O
active: NCI-H522 lung -69.9%
inactive: NCI-H226 lung 98.1% | NCI-H322M lung 110% | HOP-62 NSCLC 104% | NCI-H460 lung 98.4% | A549/ATCC NSCLC 100% | 786-0 renal 91.6% | COLO 205 colon 33.5%

COc1ccc(-c2[nH]c(=S)n(C(CC3(C)NCC(=O)N3n3c(-c4ccccc4)cc(C)nc3=S)c3ccc(OC)cc3)c(=O)c2Br)cc1 (centres undefined)
inactive: NCI-H226 lung 57.1% | NCI-H322M lung 82.2% | HOP-62 NSCLC 66.9% | NCI-H460 lung 73.1% | HOP-92 NSCLC 38.5% | NCI-H522 lung 42.4% | A549/ATCC NSCLC 72% | 786-0 renal 83.3% | COLO 205 colon 74.9%
